An excerpt weighted towards active compounds, which were near 7.6% of everything screened.
KCNH2 3.1 block – qHTS for Inhibitors of KCHN2 3.1: Mutant qHTS; 0.95% of 340,000 active; U2OS KCNH2 3.1, thallium flux FluxOr; active compounds read low; AID 720553, 2013; Potassium voltage-gated channel subfamily H member 2, brain isoform KCNH2 3.1 (human); activity change, % (tested at about 1.8 µM);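 active = maximum activity change below -70%; inconclusive = maximum activity change from -70% to -50%; inactive = maximum activity change above -50%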;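 note: thallium influx rate constant from kinetic fluorescence after stimulation buffer; % is set by controls: 0 for no effect and ±100 for the full control effect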
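Thallium flux via FluxOr fluorescence (Red40 quencher, 45 min loading) in U2OS cells virally expressing the KCNH2 3.1 isoform (1.77 x 10^8 /mL virus, overnight at 37 C). Rate constants from 2-min kinetic reads post-stimulation, normalised to positive and negative controls.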
KB-3-1 cytotox – qHTS assay for MDR1-selective chemotherapeutics: Primary screen using the parental adenocarcinoma cell KB-3-1. KB-3-1 viability, CellTiter-Glo ATP luminescence, 72 h. Potency, µM (doses to about 46.1 µM), hits mostly cytotoxic. 1.4% of 400,000 active. AID 1347075, 2019; note: potency is the fitted concentration of half-maximal effect; % is set by controls: 0 for no effect and ±100 for the full control effect; nearly all actives have a fitted effect of over 60% in size
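Cytotoxicity measured as CellTiter-Glo luminescence after 72 h at 37 C. Compound titrations were pinned onto drug-naive KB-3-1 parental adenocarcinoma cells grown in DMEM with 10% FBS, and normalized data fitted to concentration-response curves.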
KB-V1 cytotox – qHTS assay for MDR1-selective chemotherapeutics: Primary screen using the drug-selected MDR subline cells KB-V1. KB-V1 MDR cells viability, CellTiter-Glo, 72 h. Potency, µM (highest dose often 46.1 µM), actives largely listed as cytotoxic. 3.4% of 400,000 active; note: potency is the fitted concentration of half-maximal effect; % is set by controls: 0 for no effect and ±100 for the full control effect; nearly all actives have a fitted effect of over 60% in size
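Drug-selected KB-V1 cells, grown in DMEM lacking phenol red with 10% FBS, receive compound titrations; after three days at 37 degrees C, surviving cell ATP is quantified by CellTiter-Glo luminescence and responses normalized and curve-fitted.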
KCNH2 WT inh – qHTS for Inhibitors of KCHN2 3.1: Wildtype qHTS; Voltage-gated inwardly rectifying potassium channel KCNH2 (Homo sapiens), Q12809; U2OS, BacMam KCNH2, thallium flux FluxOr; active compounds read low; activity change, % at 1.84 µM; 0.37% of 340,000 active; AID 720551, 2013;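 active = maximum activity change below -70%; inconclusive = maximum activity change between -70% and -50%; inactive = maximum activity change above -50%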; note: % is set by controls: 0 for no effect and ±100 for the full control effect
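U2OS cells transduced with wild-type KCNH2 virus are loaded with FluxOr dye for 45 min, and thallium flux is measured in kinetic reads before and after stimulation buffer. Rate constants are normalized to DMSO controls.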
MCF10A rereplic – A quantitative high throughput screen for small molecules that induce DNA re-replication in MCF 10a normal breast cells | MCF 10A DNA re-replication, Hoechst nuclear intensity, 48 h | Potency, µM (top dose mostly 46.1 µM), for the others: at the top dose activity, positive = re-replication, hits mostly activators | 2.9% of 350,000 active | AID 624296, 2012; note: potency is the fitted concentration of half-maximal effect; % of control where 0% means no effect; nearly all actives have a fitted effect of over 50% in size
SW480 rerep – A quantitative high throughput screen for small molecules that induce DNA re-replication in SW480 colon adenocarcinoma cells | SW480 DNA re-replication, Hoechst DNA content imaging, 48 h | 1.8% of 340,000 active | Potency, µM (doses to about 46.1 µM), for inactives: top-dose re-replication activation, hits mostly activators; note: potency is the fitted concentration of half-maximal effect; % of control where 0% means no effect; nearly all actives have a fitted effect of over 55% in size
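Readout is total intensity of Hoechst-stained nuclei, excited at 405 nm and collected at 500-530 nm. Compound treatment lasted 48 hr at 37 C in 5% CO2 before staining.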
* = called active by the depositor; i = inactive; ? = inconclusive; / = no result shown; ! = not active in a repeat; [ ] = remark or other dose. Unless noted, calls come from the whole dose curve; as a rule, active = well fitted curve in the direction sought with a large enough effect; inconclusive = small, poorly fitted or top-dose-only effect, or another doubt; inactive = no such curve, though single readings can be large; an effect the other way counts as inactive or inconclusive.

SMILES	KCNH2 3.1 block	KB-3-1 cytotox	KB-V1 cytotox	KCNH2 WT inh	MCF10A rereplic	SW480 rerep
CN1CCN(c2ccccc2NC(=O)c2cccc([N+](=O)[O-])c2)CC1	-47.7	i	i	-18.1	-2.3%	-9.1%
Cn1c(C(=O)OCC(=O)NCc2ccco2)cc2sccc21	3.2	i	i	-8.9	23.1%	?
COc1ccc2c(c1)CCc1c(C(=O)N3CC4(C)CC3CC(C)(C)C4)noc1-2 (stereo unspecified)	-17.4	i	i	6.0	?	2.3%
CN(Cc1cccs1)C(=O)COc1cccc2c1OC(C)(C)C2	/	i	18.4µM*	22.0	-4.0%	0.8%
O=C(NC(=S)NCc1cccnc1)c1ccccc1[N+](=O)[O-]	17.3	i	23.1µM*	1.0	0.6%	-32.4%
Cc1cc(C)c(NC(=O)CSc2nnc(Cc3cccn3C)n2-c2ccc(F)cc2)c(C)c1	1.3	i	23.1µM*	8.2	18.6%	0.0%
CCOC(=O)NC1CCc2cc(OC)c(OC)c(OC)c2-c2ccc(SC)c(=O)cc21 (stereo unspecified)	-7.5	0.164µM*	0.231µM*	37.2	?	0.0366µM*
CC1CC(C)(C)N(C(=O)CSc2ccc(-c3ccc(F)cc3)nn2)c2ccccc21 (stereo unspecified)	-4.4	i	20.6µM*	-5.3	24.8%	?
Cc1ccc2cc3c(NC(=O)c4cccnc4)nn(C)c3nc2c1	8.2	?	i	-20.9	?	8.9%
CCOc1ccccc1N(C)C(=O)c1cc2c(=O)n(CC)c3ccccc3c2s1	1.1	?	i	8.6	3.66µM*	18.4µM*
CCn1nnc(NC(=O)C(C)Oc2ccc(Cl)cc2Cl)n1 (stereo unspecified)	-3.3	i	18.4µM*	2.2	1.0%	-9.6%
COCc1ccc(C(=O)N2CCCC(Nc3ccc(F)c(F)c3)C2)s1 (stereo unspecified)	-1.8	i	?	9.0	3.4%	-5.6%
CCc1nn(CC(=O)Nc2c(C)cc(C)cc2C)c(=O)c2cc3sccc3n12	/	i	i	/	/	/
COc1cc(/C=C/C(=O)NCCn2c(C)cc3ccccc32)cc(OC)c1OC	-8.8	?	?	0.4	-4.0%	-4.6%
COc1ccc2c(c1)CCc1c(C(=O)N3CCCc4ccccc43)noc1-2	0.9	20.6µM*	7.31µM*	-24.8	?	11.6%
COc1ccccc1C(=O)NNC1=C(C(=O)C(F)(F)F)CCC1	12.2	i	i	22.4	4.11µM*	2.59µM*
CO/N=C/CC(=O)c1cnc(-c2ccccc2)s1	-0.2	i	i	-2.9	14.7%	-5.0%
O=C(c1nc(SCc2ccc([N+](=O)[O-])cc2)n2ccccc12)C(F)(F)F	-71.1*	i	i	20.2	13.0%	-6.9%
COc1ccc(C(=O)N=C2CCC(C#N)=C3c4cc(OC)c(OC)cc4CCN23)cc1	0.9	?	11.6µM*	0.5	?	6.0%
N#Cc1c(-n2ncnc2-c2ccc(F)cc2)sc2c1CCCCC2	/	i	i	/	/	/
O=C(Cn1nc(-c2ccccc2)ccc1=O)NCCN1CCN(Cc2ccccc2)CC1	-4.5	i	i	1.1	-4.6%	-10.8%
C(=Nc1cnc2ccccc2c1)c1ccnc2ccccc12	/	i	i	/	/	/
COc1cc(CNCCCN2CCOCC2)cc(Br)c1OCc1ccc(Cl)cc1	1.4	?	?	27.5	13µM*	-2.9%
Cc1cccc(-n2ncc3c(Nc4c(C)cc(C)cc4C)ncnc32)c1	/	9.2µM*	?	/	/	/
Cc1ccc(CN2CCN(/N=C/c3cccs3)CC2)cc1	-30.0	i	i	3.2	2.9%	-5.4%
SMILES	KCNH2 3.1 block	KB-3-1 cytotox	KB-V1 cytotox	KCNH2 WT inh	MCF10A rereplic	SW480 rerep
CCOc1ccc(CCNC(=O)CCNS(=O)(=O)c2ccc3c(c2)CCN3C(C)=O)cc1OCC	-3.7	i	i	3.9	3.1%	?
CCOC(=O)c1cn(CC(=O)Nc2ccc(C)cc2)nn1	-0.6	i	i	0.0	17.6%	-1.4%
CCOC(=O)C1(Cc2cccc(OC)c2)CCCN(Cc2cnn(C)c2)C1 (stereo unspecified)	9.2	i	i	-13.5	0.2%	-8.9%
Cc1[nH]nc(N=CC2=C(O)CC(C)(C)CC2=O)c1-c1ccc(Cl)cc1	-2.6	i	20.6µM*!	7.9	18.4µM*!	?
CCOC(=O)C(=CNc1cc(C)ccc1C)C(=O)OCC	0.5	i	13µM*	6.1	9.0%	-2.5%
O=C(C[n+]1cccc2cccc(O)c21)c1ccc2ccccc2c1	/	i	i	/	/	/
Cc1cc(NCC(=O)Nc2ccc(C)c(S(=O)(=O)N3CCOCC3)c2)ccc1Br	-11.2	i	?	2.1	/	/
COc1ccc(-c2sc3cc(OC)c(OC)cc3c2C#CCO)cc1	-5.4	i	i	-2.8	6.8%	3.26µM*
CC(=O)c1c(C)[nH]c(C(=O)NC2CCCCC2)c1C	5.6	i	i	-15.8	-11.0%	-4.8%[9.22 µM]
COC(=O)c1c(C)oc2ccc(N(C(=O)c3ccncc3)S(=O)(=O)c3cc(C)ccc3C)cc12	/	13µM*	6.51µM*	/	/	/
COc1cc(C(=O)N2CCN(c3ccc(C)cc3C)CC2)cc(OC)c1OC	11.9	2.31µM*	?	-6.3	18.4µM*	6.51µM*
Cc1c(C(=O)N(C)Cc2ccc(F)cc2)sc(=O)n1Cc1ccccc1C#N	/	i	?	/	/	/
